Shown are actives, neighbours in structure and some others; about 21% of the full set was active somewhere.
DT40 TDP1 no CPT = qHTS for Inhibitors of human tyrosyl-DNA phosphodiesterase 1 (TDP1): qHTS in cells in absence of CPT; 420,000 tested, 15% active; Potency, µM (top dose mostly 46.2 µM), usual class: inhibitors; DT40 Tdp1-/- hTDP1 cells, no CPT, ATP luminescence, 48 h; also: nearly all actives have a fitted effect of over 55% in size
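Compound effects on proliferation are scored in DT40 Tdp1-/-;hTDP1 cells in the absence of CPT. ATP levels (CellTiter-Glo luminescence) are recorded after a ≥48 hr, 37 °C incubation.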
D3 antag = blocks the human D3 dopamine receptor | P35462 | D3R cells, DiscoveRx beta-arrestin luminescence, antagonist mode; active compounds read low | max response, negative = inhibition, % | 360,000 tested, 2.5% active; in the data active = max response below about -50%; inconclusive = no clear call, values can overlap the other calls
Target sequence (P35462 whole entry, looked up): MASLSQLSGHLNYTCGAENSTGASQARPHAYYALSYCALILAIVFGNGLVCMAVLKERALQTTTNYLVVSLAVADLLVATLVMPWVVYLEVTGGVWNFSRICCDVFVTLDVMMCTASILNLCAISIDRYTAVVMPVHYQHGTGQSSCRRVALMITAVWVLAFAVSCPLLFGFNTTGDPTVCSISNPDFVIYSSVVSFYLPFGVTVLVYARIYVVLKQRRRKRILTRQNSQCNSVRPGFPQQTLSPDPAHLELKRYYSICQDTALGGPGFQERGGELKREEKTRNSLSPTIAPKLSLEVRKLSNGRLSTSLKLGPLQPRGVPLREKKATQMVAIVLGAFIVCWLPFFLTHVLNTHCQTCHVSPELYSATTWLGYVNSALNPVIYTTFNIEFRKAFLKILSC
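Cells plated overnight at 1500 cells/well, then exposed to library compounds with dopamine controls for 90 minutes at 37 degrees C. DiscoveRx reagent added for 30–60 minutes at room temperature; luminescence read, quantitative HTS format.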
DT40 TDP1 CPT = growth inhibition of DT40 Tdp1-/-;hTDP1 cells with camptothecin (screen for TDP1 inhibitors); chicken DT40 Tdp1-/-;hTDP1 cells + 20 nM CPT, ATP luminescence, 48 h; Potency, µM (series often up to 46.2 µM), hits mostly inhibitors; AID 686979; 420,000 tested, 12% active; also: nearly all actives have a fitted effect of over 55% in size
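Chicken DT40 Tdp1-/- cells complemented with human TDP1, 400 cells/well, exposed to compounds plus 20 nM camptothecin for at least 48 h at 37 C; viability read as ATP content by CellTiter-Glo luminescence.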
D3 ag = agonists of human D3 dopamine receptor; P35462; D3R DiscoveRx beta-arrestin cells, luminescence, 90 min; max activation, %; 410,000 tested, 0.58% active; AID 652048; in the data active = max activation above about 30%
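Cells at 1500/well, incubated overnight, then treated with pinned compounds (dopamine as control) for 90 min at 37 degrees C. DiscoveRx reagent added for 30 - 60 minutes at room temperature; luminescence read.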
IL-1B inflam inh = inflammasome signaling inhibition, IL-1 beta readout; THP-1 LPS/ATP IL-1B secretion, AlphaLISA, 16 h; active compounds read low; activity change, % at 57.5 µM; 360,000 tested, 4.7% active; in the data active = activity change below about -50%; inconclusive = mostly about -30% to -49%
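Secreted IL-1B measured by AlphaLISA bead assay after 16 h compound exposure of THP-1 cells; compounds (final up to 57.5 uM) added 1 h before LPS (250 ng/mL) and ATP (1.25 mM) stimulation; lower signal means less secretion.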
ClpP mod = qHTS Assay for Activators of ClpP. AID 651965, 2013. Potency, µM (top dose mostly 57.5 µM). 340,000 tested, 1.9% active. ATP-dependent Clp protease proteolytic subunit (Bacillus subtilis (strain 168)), P80244. purified B. subtilis ClpP, FRET peptide cleavage, 20 min; active = well fitted falling curve with a large enough effect; inconclusive = small, poorly fitted or top-dose-only effect; inactive = no such curve, though single readings can be large or run the other way; also: the source files actives as falling curves though it sought activators and does not explain the sign; nearly all actives have a fitted effect of over 65% in size
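Buffer: 100 mM Tris/HCl pH8, 100 mM KCl, 0.05% low protease BSA, 2.5% glycerol, 0.01% Tween-20. ClpP 10 microg/mL final; 20 min RT; delta FRET normalized to ADEP and DMSO controls.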
Hits are given with their value; i = inactive; ? = inconclusive; nt = no result given; [ ] = another dose, or the depositor's remark. Unless noted, calls follow the shape of the dose curve; as a rule, active = well fitted inhibition curve with a large enough effect; inconclusive = small, poorly fitted or top-dose-only effect; inactive = flat fitted curve, though single readings scatter.

SMILES	DT40 TDP1 no CPT	D3 antag	DT40 TDP1 CPT	D3 ag	IL-1B inflam inh	ClpP mod
O=C(Cn1nc2ccccc2n1)N1CCOc2ccc(CN3CCc4sccc4C3)cc2C1	i	nt	i[9.04 µM]	nt	nt	nt
O=C(CN1CCN(c2ccccc2)CC1)Nc1ccncc1	18µM	i	?	i	i	i
Cc1cc(C)cc(NC(=O)c2cnn(-c3ccccc3)c2C2CCNCC2)c1	16.4µM	i	?	i	i	i
C=CCc1c(C)nc2nc(SCC(=O)Nc3cccc(Cl)c3)nn2c1C	i	nt	21µM	i	nt	i
Cc1cc(Br)cn2c(Cc3cccc(F)c3)c(-c3ccccc3)nc12	18.4µM	i	29.1µM	i	i	i
COC(=O)c1[nH]c2ccc(Cl)cc2c1NC(=O)C1CC1	?	i	i	i	i	32µM
Cc1ccc(N2C(=O)CSC23C(=O)N(CC(=O)NCCc2ccccc2)c2ccccc23)cc1 (configuration not stated)	i	nt	i	i	nt	i
CN(C)c1ccc(Nc2nc3ccccc3n3nnnc23)cc1	23µM	nt	?	i	nt	i
CCOc1cc(C#N)c(NC(=O)c2ccc(OC)c(S(=O)(=O)N3CCN(c4ccccc4)CC3)c2)cc1OCC	?	nt	?	i	nt	i
CN(Cc1ccc(F)cc1)Cc1nc(-c2cnccn2)no1	i	i	i	i	i	nt
CC1(C)CC(=O)C(C(=O)/C=C/c2ccco2)C(=O)C1	21µM	i	15µM	i	i	i
CC1CC(C)CN(CC(=O)N2CCCc3c2c(=O)oc2ccc(OCc4ccccc4)cc32)C1 (configuration not stated)	11.6µM	i	20.6µM	i	i	i
COc1cc(CNC(C)c2ccccc2)cc(Br)c1OCc1ccc(F)cc1 (configuration not stated)	?	i	?	i	-94	nt
CC1=C(c2ccc(C(C)C)cc2)S(=O)(=O)N=C1N1CCC(C(=O)NCc2ccc(C)o2)CC1	?	nt	?	i	nt	i
COc1ccc(C(=O)NCCc2sc(-c3cccc(F)c3)nc2C)cc1	16.4µM	nt	23.1µM	i	nt	i
COc1ccc(N(CC(O)CN2CCCCC2)S(=O)(=O)c2ccc(C)cc2)cc1 (configuration not stated)	i	-80	i	i	i	i
CS(=O)(=O)N(CC(=O)Nc1ccc(Br)cc1F)C1CCCCC1	9.2µM	i	?	i	i	i
CCCN1CNc2c(c(=O)[nH]c(=S)n2CCc2cccc(OC)c2OC)C1	i	nt	i	nt	nt	i
Cc1ccccc1-c1nc(NC2CC2)c2ccccc2n1	i	nt	?	nt	nt	nt
CCC(O)CNC(=O)c1cnn(-c2ncc3c(n2)-c2ccccc2CCC3)c1C1CC1 (configuration not stated)	?	nt	i	nt	nt	nt
CCOc1ccc(CCNC(=O)C2Cc3ccccc3N2C(=O)CC)cc1OCC (configuration not stated)	i	nt	?	i	nt	i
O=C(O)CCCC(=O)Nc1ccc(OCc2nc3ccccc3s2)cc1	?	i	i	i	i	nt
O=C(CCn1cnc2onc(-c3ccc(F)cc3)c2c1=O)N1CCN(c2ccccc2F)CC1	?	nt	?	i	nt	i
CC(Oc1ccc(F)cc1)C(=O)Nc1cc(S(=O)(=O)N2CCOCC2)ccc1N1CCCCC1 (configuration not stated)	16µM	i	?	i	i	nt
COc1cccc(CNC(=O)CSc2c3c(nc4ccc(Cl)cc24)CCCC3)c1OC	9.2µM	nt	7.3µM	i	nt	i
COc1cccc(-n2nnnc2SCC(=O)Nc2ccc(C(C)=O)cc2)c1	23.1µM	i	25.9µM	i	i	i
CC(C1CC1)N(Cc1ccccc1)C(=S)Nc1ccccc1Cl (configuration not stated)	i	i	i	i	i	i
CCOc1ccc(-c2nc(CN3CCCC(C(=O)N4CCOCC4)C3)c(C)o2)cc1 (configuration not stated)	i	i	i	i	i	i

Bioassay records: PubChem BioAssay, National Center for Advancing Translational Sciences (NCATS)
